# Columns and labels:
# Test in all cases: DAPPL (digital affinity profiling via proximity ligation, sequencing); 10 mM Tris-HCl pH 7.5, 50 mM NaCl, 1 mM DTT, 4% glycerol, room temperature, 30 min; GST-TFs on glutathione beads, 16-mer random dsDNA library, 0.1% formaldehyde crosslink after washing; high values mean tight binding
# Settings in all cases: protein: recombinant; tags: N-terminal GST; dsDNA, one strand shown
# FLI1 = target: T1, FLI1 (Homo sapiens, UniProt Q01543 1-452)
# T1 sequence: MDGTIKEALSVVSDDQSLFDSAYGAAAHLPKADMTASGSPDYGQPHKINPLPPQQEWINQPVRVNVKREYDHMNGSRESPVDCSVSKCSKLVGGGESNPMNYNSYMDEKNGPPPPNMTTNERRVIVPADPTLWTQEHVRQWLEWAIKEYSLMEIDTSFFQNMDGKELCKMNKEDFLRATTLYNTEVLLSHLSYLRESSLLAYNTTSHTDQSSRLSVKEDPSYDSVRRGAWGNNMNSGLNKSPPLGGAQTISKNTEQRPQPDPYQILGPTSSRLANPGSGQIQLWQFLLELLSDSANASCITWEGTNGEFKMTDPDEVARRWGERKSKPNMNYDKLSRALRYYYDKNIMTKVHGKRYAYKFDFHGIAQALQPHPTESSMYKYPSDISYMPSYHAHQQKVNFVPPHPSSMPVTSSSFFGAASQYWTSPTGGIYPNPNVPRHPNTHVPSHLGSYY
# How it was run: (§1)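 In yeast, human transcription factors were expressed with a GST fusion, then pulled down on glutathione beads and given DNA barcodes. Pooled with a tag-only sample, they were exposed to 200 nmole of a 16-mer random double-stranded DNA library (Tris/NaCl/DTT/glycerol buffer, room temperature, 30 min), washed, crosslinked with 0.1% formaldehyde, proximity-ligated using BsaI/T4 ligase for 1 h at 37 °C, PCR-amplified and read on an Illumina NextSeq500. Each hexamer's frequency of reads for a factor, divided by the matching frequency for the tag-only sample, gives the binding signal.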
# ELK1 = target: T2, ELK1 (Homo sapiens, UniProt P19419 1-428)
# T2 sequence: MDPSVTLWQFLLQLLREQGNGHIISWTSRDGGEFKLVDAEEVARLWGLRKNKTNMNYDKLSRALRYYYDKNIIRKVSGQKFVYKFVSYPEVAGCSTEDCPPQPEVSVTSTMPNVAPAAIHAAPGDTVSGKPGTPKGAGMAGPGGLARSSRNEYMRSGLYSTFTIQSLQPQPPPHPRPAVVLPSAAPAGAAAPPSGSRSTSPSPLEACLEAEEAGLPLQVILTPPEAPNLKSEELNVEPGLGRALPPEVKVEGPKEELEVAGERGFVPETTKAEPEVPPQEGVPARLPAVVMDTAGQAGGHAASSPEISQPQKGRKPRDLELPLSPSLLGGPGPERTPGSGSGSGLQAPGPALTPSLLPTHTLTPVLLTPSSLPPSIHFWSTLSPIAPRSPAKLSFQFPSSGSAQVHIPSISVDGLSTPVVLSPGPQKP
# How it was run: as §1
# ERG = target: T3, ERG (Homo sapiens, UniProt P11308 1-479)
# T3 sequence: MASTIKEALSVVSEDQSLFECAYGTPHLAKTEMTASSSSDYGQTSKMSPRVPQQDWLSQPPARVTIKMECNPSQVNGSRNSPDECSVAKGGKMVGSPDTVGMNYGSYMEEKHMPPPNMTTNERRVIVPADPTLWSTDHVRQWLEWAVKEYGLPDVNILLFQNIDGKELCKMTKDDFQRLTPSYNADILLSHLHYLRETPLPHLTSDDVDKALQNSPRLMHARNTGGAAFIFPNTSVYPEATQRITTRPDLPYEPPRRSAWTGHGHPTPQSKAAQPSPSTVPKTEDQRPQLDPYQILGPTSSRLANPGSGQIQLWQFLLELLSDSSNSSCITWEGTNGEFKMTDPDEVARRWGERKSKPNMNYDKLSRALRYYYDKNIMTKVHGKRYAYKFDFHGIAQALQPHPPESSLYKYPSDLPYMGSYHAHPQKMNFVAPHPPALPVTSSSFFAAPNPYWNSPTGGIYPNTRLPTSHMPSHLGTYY
# How it was run: as §1
# EHF = target: T4, EHF (Homo sapiens, UniProt Q9NZC4 1-300)
# T4 sequence: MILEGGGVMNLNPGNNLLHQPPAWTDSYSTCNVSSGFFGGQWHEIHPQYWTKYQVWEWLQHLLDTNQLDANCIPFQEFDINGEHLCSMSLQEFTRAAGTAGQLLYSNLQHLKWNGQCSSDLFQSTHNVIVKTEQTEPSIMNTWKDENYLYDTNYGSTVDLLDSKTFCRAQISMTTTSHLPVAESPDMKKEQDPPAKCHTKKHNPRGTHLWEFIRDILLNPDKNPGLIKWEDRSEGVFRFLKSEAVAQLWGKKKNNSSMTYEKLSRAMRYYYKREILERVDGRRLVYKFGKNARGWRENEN
# How it was run: as §1
# SPIB = SPIB (Homo sapiens, UniProt Q01892 1-262)
# SPIB, sequence (Q01892 whole entry): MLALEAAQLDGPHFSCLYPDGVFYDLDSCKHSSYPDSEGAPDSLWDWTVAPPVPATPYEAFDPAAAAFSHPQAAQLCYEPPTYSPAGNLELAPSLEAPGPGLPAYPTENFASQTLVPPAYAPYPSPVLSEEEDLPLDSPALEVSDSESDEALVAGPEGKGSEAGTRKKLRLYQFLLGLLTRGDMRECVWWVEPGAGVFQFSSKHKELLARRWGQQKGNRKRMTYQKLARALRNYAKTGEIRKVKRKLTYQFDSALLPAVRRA
# How it was run: as §1
# FEV = target: T5, FEV (Homo sapiens, UniProt Q99581 1-238)
# T5 sequence: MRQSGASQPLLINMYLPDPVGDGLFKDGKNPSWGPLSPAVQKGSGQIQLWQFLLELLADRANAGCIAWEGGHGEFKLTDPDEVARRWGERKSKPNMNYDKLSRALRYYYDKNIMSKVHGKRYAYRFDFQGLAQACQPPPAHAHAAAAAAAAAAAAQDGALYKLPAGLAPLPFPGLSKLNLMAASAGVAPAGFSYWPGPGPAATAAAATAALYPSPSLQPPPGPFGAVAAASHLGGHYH
# How it was run: as §1
# SPIC = target: T6, SPIC (Homo sapiens, UniProt Q8N5J4 1-248)
# T6 sequence: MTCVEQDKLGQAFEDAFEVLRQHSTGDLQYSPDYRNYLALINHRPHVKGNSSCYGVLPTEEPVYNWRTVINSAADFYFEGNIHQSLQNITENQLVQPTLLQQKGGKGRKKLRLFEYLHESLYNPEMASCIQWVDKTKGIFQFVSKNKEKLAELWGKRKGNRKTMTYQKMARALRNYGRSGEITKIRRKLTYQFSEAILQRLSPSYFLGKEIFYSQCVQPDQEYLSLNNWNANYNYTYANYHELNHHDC
# How it was run: as §1
# ELK4 = target: T7, ELK4 (Homo sapiens, UniProt P28324-2 1-405)
# T7 sequence: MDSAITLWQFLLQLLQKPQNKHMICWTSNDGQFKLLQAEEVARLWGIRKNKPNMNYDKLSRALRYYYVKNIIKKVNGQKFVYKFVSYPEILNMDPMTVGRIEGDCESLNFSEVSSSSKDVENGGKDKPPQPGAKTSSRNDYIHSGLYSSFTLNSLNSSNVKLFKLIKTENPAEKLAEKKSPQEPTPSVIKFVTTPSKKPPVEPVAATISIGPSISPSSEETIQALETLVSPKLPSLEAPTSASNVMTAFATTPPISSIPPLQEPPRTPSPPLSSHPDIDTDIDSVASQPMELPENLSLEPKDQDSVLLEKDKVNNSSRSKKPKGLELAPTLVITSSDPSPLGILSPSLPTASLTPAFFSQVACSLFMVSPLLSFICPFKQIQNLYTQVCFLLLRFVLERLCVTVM
# How it was run: as §1
# ETV7 = target: T8, ETV7 (Homo sapiens, UniProt Q9Y603 1-341)
# T8 sequence: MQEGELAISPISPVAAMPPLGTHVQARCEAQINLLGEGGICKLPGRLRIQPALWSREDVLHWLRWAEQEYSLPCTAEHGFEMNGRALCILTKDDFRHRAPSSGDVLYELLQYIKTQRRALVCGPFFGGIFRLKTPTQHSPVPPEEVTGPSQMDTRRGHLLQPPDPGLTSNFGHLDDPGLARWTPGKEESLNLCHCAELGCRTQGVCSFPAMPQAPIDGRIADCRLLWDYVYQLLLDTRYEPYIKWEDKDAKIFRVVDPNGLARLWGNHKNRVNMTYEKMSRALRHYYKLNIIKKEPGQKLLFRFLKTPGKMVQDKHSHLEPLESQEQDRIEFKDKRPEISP
# How it was run: as §1
# ETV3 = target: T9, ETV3 (Homo sapiens, UniProt P41162-2 1-143)
# T9 sequence: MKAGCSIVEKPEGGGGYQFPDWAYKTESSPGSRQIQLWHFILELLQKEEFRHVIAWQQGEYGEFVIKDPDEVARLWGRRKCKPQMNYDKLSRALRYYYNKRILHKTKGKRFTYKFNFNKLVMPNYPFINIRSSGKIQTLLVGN
# How it was run: as §1
Sequence,binding signal (FLI1),binding signal (ELK1),binding signal (ERG),binding signal (EHF),binding signal (SPIB),binding signal (FEV),binding signal (SPIC),binding signal (ELK4),binding signal (ETV7),binding signal (ETV3)
GCAGCC,"1.01 fold enrichment (6-mer frequency, TF over GST control)","1.05 fold enrichment (6-mer frequency, TF over GST control)","1.04 fold enrichment (6-mer frequency, TF over GST control)","1.03 fold enrichment (6-mer frequency, TF over GST control)","1.08 fold enrichment (6-mer frequency, TF over GST control)","1.03 fold enrichment (6-mer frequency, TF over GST control)","1.03 fold enrichment (6-mer frequency, TF over GST control)","1.11 fold enrichment (6-mer frequency, TF over GST control)","1.02 fold enrichment (6-mer frequency, TF over GST control)","1 fold enrichment (6-mer frequency, TF over GST control)"
CTTGAG,"1.08 fold enrichment (6-mer frequency, TF over GST control)",,,,,,"1.12 fold enrichment (6-mer frequency, TF over GST control)","1.05 fold enrichment (6-mer frequency, TF over GST control)",,

# Reference: PMC7862700, “An all-to-all approach to the identification of sequence-specific readers for epigenetic DNA modifications on cytosine”
